Results reported in PubChem BioAssay.
Calls of active or inactive are those of the source.

Columns and labels:
Albumin (Bos taurus) = Albumin (Bos taurus) (UniProt P02769); experiment: bovine serum albumin binders on microarray, profiling panel, artefact control for SMM control protein annotation, biochemical, small-molecule microarray, Alexa647 label, 635/667 nm fluorescence (AID 1118); details: BSA-A647 binding, fluorescence 635 nm, higher = more signal;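 also: score merges 667 nm emission intensity and signal-to-noise per printed compound spot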
[1] = small-molecule microarray binders of probe aXIP, primary screen, biochemical, NeuroSMM set, 635/667 nm fluorescence (AID 1119); details: higher = more signal, called active from +8 up or from −8 down;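 also: probe is the protein aXip251-270 applied at 1 µg/mL to compound-printed slides; binding of probe to printed compounds measured as 667 nm fluorescence plus signal to noise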
[2] = small-molecule binders of probe aNOTCH3, primary screen, biochemical, small-molecule microarray, 635/667 nm fluorescence (AID 1120); details: higher = more signal;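 also: probe is a biotin-tagged antibody raised against NOTCH3 rather than NOTCH3 protein; score merges spot fluorescence near 667 nm with spot signal to noise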
[3] = small-molecule binders of probe aNOTCH2, primary screen, biochemical, small-molecule microarray, 635/667 nm fluorescence (AID 1121); details: higher = more signal;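 also: score merges feature fluorescence read at 667 nm with its signal to noise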
[4] = biological target: Carbonic anhydrase 2 (Homo sapiens) (UniProt P00918); experiment: CAII small-molecule binders, profiling panel, biochemical, small-molecule microarray, Alexa647-labelled CAII (AID 1122); details: CAII-A647 binding fluorescence, higher = more signal
[5] = COS7 lysate on small-molecule microarray, probe aHis, 635 nm (AID 1123); details: COS7 cell lysate, fluorescence, higher = more signal;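 also: z-score combines 667nm fluorescence intensity with signal-to-noise per printed compound spot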
[6] = compound binding in COS7 lysate, probe aLAP1, primary screen, cell lysate, small-molecule microarray (AID 1124); details: probe aLAP1, fluorescence, higher = more signal;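 also: lysate comes from COS7 cells expressing LAP1 and is applied at 0.3 µg/mL; score merges spot fluorescence near 667 nm with signal-to-noise over triplicate slides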
Sam68 (KHDRBS1) = experiment: Sam68 small-molecule binders, primary screen, biochemical, small-molecule microarray, 635 nm fluorescence (AID 1125); details: small-molecule microarray binding, higher = more signal;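 also: score merges 667 nm channel intensity with signal to noise over triplicate slides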
[7] = test system: Chordin-like protein 2 (CHRDL2); experiment: CHRDL2 small-molecule binders, primary screen, biochemical, small-molecule microarray, 635 nm fluorescence (AID 1126); details: small-molecule microarray binding, fluorescence 635 nm; higher = more signal;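 also: printed compound slides probed with Chrdl2 protein at 4 µg/mL for 1 h at 4 C; score merges 667 nm emission intensity with signal to noise over three replicate slides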
[8] = biological target: Concanavalin-A (Canavalia ensiformis) (UniProt P02866); experiment: ConA small-molecule binders, primary screen, artefact control for SMM control protein annotation, biochemical, small-molecule microarray, Alexa647 label, 635 nm (AID 1127); details: ConA-A647 binding fluorescence, higher = more signal;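 also: z combines 667 nm emission intensity with signal-to-noise across three replicate slides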
[9] = anti-His antibody binders, primary screen, artefact control for SMM control protein annotation, biochemical, small-molecule microarray, 635 nm fluorescence (AID 1128); details: anti-His Alexa647 antibody binding, higher = more signal;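 also: score merges feature fluorescence with signal-to-noise for each printed compound spot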
[10] = test system: Human papillomavirus type 1a E7 protein (residues 1-88); experiment: HPV1a E7 small-molecule binders, primary screen, biochemical, small-molecule microarray, residues 1-88, 635 nm (AID 1129); details: small-molecule microarray binding, fluorescence 635 nm; higher = more signal
[11] = biological target: Focal adhesion kinase 1 (Homo sapiens) (UniProt Q05397); experiment: small-molecule microarray binders of FAK, primary screen, biochemical, 635/667 nm fluorescence, BSA, DTT (AID 1130); details: PTK2 binding, 635 nm fluorescence, higher = more signal;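 also: composite of spot emission at 667 nm and signal to noise over triplicate slides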
[12] = test system: Fibrinogen (Alexa647-labelled); experiment: fibrinogen binders on compound microarrays, profiling panel, artefact control for SMM control-protein annotation, biochemical, small-molecule microarray, 635/667 nm fluorescence (AID 1131); details: fibrinogen-A647 binding fluorescence, higher = more signal;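 also: z-score merges 667 nm fluorescence with per-spot signal-to-noise over triplicate slides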
[13] = biological target: Follistatin (Homo sapiens) (UniProt P19883); experiment: follistatin binders on small-molecule microarrays, primary screen, biochemical, small-molecule microarray, 635/667 nm fluorescence (AID 1132); details: FST binding, 635 nm fluorescence, higher = more signal
[14] = biological target: Fibroblast growth factor 2 (Homo sapiens) (UniProt P09038); experiment: FGF2 binders on small-molecule microarrays, primary screen, biochemical, small-molecule microarray, 635/667 nm fluorescence (AID 1133); details: small-molecule microarray binding, FGF2, fluorescence 635/667; higher = more signal
[15] = mitochondrial membrane potential change in A549 cells, profiling panel, cell-based, JC-1 fluorescence, basal, 24 h, 100 nL (AID 1138); details: higher = more signal;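 also: A549 lung adenocarcinoma cells under basal conditions with no added stimulus; test concentration not given here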
Lefty1 = Lefty1 binders on small-molecule microarrays, primary screen, biochemical, small-molecule microarray, 635/667 nm fluorescence (AID 1139); details: small-molecule microarray binding, fluorescence 635/667; higher = more signal
[16] = test system: wheat germ agglutinin (Triticum aestivum), Alexa647-labelled; experiment: wheat germ agglutinin binders on compound microarrays, profiling panel, artefact control for SMM control-protein annotation, biochemical, small-molecule microarray, 635/667 nm fluorescence (AID 1140); details: WGA-A647 binding, 635 nm fluorescence, higher = more signal;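 also: score merges 667 nm feature emission with signal to noise over triplicate slides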
[17] = biological target: Luciferin 4-monooxygenase (Photinus pyralis) (UniProt P08659); experiment: firefly luciferase enzyme inhibitors, primary screen, biochemical, luminescence, purified enzyme, 2006 set (AID 1141); details: SteadyGlo luminescence, 30 min, higher = more signal, called active from +8 up or from −8 down;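 also: cell-free assay with purified firefly luciferase at 100 ng per well in PBS; test concentration not given here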
Chain of Luciferin 4-monooxygenase (Photinus pyralis) (P08659 whole entry, looked up): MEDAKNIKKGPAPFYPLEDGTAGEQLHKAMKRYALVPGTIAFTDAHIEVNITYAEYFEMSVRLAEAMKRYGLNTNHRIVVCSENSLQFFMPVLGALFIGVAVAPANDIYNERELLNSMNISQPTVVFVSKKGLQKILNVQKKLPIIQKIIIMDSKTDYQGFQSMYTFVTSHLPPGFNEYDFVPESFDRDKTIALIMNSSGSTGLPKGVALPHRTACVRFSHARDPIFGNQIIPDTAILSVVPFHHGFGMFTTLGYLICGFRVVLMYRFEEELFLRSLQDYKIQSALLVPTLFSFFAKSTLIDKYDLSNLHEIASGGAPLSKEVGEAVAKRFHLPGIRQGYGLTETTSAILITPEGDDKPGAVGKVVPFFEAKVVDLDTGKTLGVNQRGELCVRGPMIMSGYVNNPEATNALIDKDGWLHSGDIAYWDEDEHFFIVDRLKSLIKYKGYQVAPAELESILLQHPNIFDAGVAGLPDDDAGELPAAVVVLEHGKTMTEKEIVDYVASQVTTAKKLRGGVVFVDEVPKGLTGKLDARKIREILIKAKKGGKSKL

Chain of Fibroblast growth factor 2 (Homo sapiens) (P09038 whole entry, looked up): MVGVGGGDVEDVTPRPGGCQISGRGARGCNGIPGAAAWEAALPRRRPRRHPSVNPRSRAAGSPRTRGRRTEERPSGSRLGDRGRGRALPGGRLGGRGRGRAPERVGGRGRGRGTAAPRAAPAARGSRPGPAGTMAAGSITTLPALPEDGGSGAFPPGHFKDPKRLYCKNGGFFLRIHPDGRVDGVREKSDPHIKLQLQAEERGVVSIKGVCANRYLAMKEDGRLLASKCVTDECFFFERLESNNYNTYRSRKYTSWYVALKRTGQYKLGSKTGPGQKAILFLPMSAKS
Chain of Follistatin (Homo sapiens) (P19883 whole entry, looked up): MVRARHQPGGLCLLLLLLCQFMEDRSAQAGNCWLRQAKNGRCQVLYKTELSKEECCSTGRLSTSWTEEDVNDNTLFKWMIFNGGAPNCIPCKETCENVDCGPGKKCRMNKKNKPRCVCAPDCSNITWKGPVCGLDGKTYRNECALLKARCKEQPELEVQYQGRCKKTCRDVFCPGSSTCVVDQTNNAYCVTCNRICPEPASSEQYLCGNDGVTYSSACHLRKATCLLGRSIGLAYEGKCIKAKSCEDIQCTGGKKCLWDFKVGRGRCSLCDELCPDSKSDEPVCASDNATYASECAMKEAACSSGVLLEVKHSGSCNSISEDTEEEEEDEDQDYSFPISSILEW
Chain of Albumin (Bos taurus) (P02769 whole entry, looked up): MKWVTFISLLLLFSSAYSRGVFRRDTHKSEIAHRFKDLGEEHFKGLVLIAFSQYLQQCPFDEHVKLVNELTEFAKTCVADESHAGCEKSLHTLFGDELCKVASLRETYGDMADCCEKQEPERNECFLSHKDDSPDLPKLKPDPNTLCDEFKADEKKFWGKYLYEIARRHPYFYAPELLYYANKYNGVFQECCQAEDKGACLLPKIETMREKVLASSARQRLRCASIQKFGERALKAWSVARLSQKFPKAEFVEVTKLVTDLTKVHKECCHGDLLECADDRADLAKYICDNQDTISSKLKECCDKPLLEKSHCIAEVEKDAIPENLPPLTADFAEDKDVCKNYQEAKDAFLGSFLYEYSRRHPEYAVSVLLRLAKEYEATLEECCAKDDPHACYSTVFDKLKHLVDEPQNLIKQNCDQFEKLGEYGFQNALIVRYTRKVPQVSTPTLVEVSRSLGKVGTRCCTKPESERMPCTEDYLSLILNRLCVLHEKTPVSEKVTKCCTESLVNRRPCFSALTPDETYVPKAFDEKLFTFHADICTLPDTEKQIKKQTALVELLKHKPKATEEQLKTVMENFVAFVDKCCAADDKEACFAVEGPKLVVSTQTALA
Chain of Focal adhesion kinase 1 (Homo sapiens) (Q05397 whole entry, looked up): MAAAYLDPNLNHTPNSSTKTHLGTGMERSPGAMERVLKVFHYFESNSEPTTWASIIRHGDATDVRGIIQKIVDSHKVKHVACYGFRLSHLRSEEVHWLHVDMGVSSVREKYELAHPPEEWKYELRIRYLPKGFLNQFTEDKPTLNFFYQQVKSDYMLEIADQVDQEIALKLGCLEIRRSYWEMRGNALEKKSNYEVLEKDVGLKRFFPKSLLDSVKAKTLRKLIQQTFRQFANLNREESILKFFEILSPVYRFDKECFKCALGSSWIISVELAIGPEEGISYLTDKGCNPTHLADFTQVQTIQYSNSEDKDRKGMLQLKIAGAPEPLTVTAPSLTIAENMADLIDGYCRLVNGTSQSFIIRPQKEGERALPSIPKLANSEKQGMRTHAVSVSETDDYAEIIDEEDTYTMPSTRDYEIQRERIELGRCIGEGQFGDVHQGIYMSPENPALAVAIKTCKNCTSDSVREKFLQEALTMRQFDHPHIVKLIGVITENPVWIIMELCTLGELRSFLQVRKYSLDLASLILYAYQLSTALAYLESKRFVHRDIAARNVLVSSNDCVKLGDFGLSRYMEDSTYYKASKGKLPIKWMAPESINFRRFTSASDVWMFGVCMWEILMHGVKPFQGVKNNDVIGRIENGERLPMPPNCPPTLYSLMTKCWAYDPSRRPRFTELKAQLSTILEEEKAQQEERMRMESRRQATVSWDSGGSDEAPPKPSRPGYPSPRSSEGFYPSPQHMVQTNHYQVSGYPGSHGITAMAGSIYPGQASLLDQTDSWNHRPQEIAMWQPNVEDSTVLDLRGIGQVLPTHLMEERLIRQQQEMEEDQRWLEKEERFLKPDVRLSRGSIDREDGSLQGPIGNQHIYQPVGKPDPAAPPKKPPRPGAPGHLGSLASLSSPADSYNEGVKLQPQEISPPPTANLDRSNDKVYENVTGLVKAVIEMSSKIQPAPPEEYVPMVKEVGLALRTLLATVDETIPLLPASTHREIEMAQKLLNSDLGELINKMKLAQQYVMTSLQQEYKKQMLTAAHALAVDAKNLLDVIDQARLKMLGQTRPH
Chain of Concanavalin-A (Canavalia ensiformis) (P02866 whole entry, looked up): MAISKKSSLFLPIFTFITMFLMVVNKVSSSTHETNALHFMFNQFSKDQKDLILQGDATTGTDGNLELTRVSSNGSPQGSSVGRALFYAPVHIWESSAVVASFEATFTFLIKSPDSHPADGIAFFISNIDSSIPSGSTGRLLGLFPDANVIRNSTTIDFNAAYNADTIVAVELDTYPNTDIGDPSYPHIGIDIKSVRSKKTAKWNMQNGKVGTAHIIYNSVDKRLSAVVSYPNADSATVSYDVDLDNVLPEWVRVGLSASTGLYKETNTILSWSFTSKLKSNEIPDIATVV

Structure (SMILES) | composite z-score (Albumin (Bos taurus)) | composite Z-score [1] | composite z-score [2] | composite z-score [3] | composite z-score [4] | composite z-score [5] | composite z-score [6] | composite z-score (Sam68 (KHDRBS1)) | composite z-score [7] | composite z-score [8] | composite z-score [9] | composite z-score [10] | composite z-score [11] | composite z-score [12] | composite z-score [13] | composite z-score [14] | z-score [15] | composite z-score (Lefty1) | composite z-score [16] | z-score [17]
C#CCCCON=C1[C@H]2CCn3c(=O)n([C@@H](CC)c4ccccc4)c(=O)n3[C@H]2[C@H](O)[C@@H]2O[C@H]12 | 0.0481 | -0.15 (inactive) | -0.0918 | -0.0745 | 0.59 | 0.219 | -0.131 | 0.113 | 0.0573 | 0.154 | 0.114 | -0.256 | 0.235 | -0.509 | 0.587 | 0.639 | 0.351 | 0.368 | 0.283 | -0.0508 (inactive)
C=CC[C@@H]1C=C[C@H](ON=C[C@@H](NS(=O)(=O)c2ccc(C)cc2)[C@H](C)C=CCC(=O)OC)[C@@H](CO)O1 | 0.766 | 0.819 (inactive) | 0.0232 | -0.0393 | -0.277 | -0.327 | 0.0555 | -0.483 | 0.487 | -1.58 | 1.34 | -0.205 | -0.0954 | -0.193 | 0.774 | 0.349 | -0.0376 | 0.625 | 0.511 | 1.18 (inactive)
C[C@H]1CC[C@@H](C(=O)O)N[C@@H]1c1ccc(C#Cc2ccccc2)cc1 | 0.213 | 0.142 (inactive) | 0.0876 | -0.0907 | 0.863 | 0.803 | 0.707 | 1.22 | 1.34 | 1.1 | 1.53 | 1.06 | 0.454 | 0.918 | 1.07 | 0.551 | -2.02 | 0.608 | 1.11 | -9.82 (active)
COc1ccc(COC(=O)NN=C2C[C@@H](O)[C@@H](O)[C@@H]3[C@@H]4C(=O)N([C@@H](C)c5ccccc5)C(=O)[C@@H]4CC[C@@H]23)cc1 | 0.274 | -0.228 (inactive) | -0.0697 | 0.0318 | 0.171 | -0.211 | 0.131 | -0.196 | 0.448 | 0.162 | -0.253 | 0.661 | -0.313 | 0.373 | 0.244 | 0.272 | -0.304 | 0.244 | 0.242 | 0.447 (inactive)
COc1ccc(COC(=O)NN=C2C[C@@H](O)[C@@H](O)[C@@H]3[C@@H]4C(=O)N(C[C@@H]5CCCO5)C(=O)[C@@H]4CC[C@H]23)cc1 | 0.533 | -0.713 (inactive) | 0.0562 | -0.0811 | -0.283 | 0.121 | -0.341 | -0.624 | 0.144 | -0.826 | -0.156 | -0.309 | 0.0444 | -0.269 | -1.13 | -0.902 | -0.252 | -1.1 | 0.128 | 0.917 (inactive)
Cc1cc(C)c(-c2cc([C@H](C)ON=C[C@@H](C)[C@H](OCc3ccccc3)C(C)C)on2)c(C)c1 | -0.365 | 0.687 (inactive) | -0.061 | -0.185 | -0.206 | -0.244 | -0.637 | -0.686 | -0.11 | -0.412 | -0.781 | -1.04 | 0.0063 | -1.82 | -0.158 | 0.133 | 1.18 | 0.116 | 0.528 | 0.82 (inactive)
COC(=O)[C@H](C)NC(=O)CCC1CC(OC(=O)NCc2ccc3c(c2)OCO3)CC2(CCCC(COC(=O)NCCc3ccc(Cl)cc3)O2)O1 (stereo not given in full) | 0.293 | 0.0601 (inactive) | 0.0129 | -0.0974 | 0.0233 | 0.043 | -0.0478 | 0.422 | 1.26 | -0.455 | 1.22 | 0.377 | 0.142 | 0.275 | 0.758 | 0.742 | -0.928 | 0.398 | 0.268 | 0.839 (inactive)
COC(OC)[C@@H](C)[C@H](OC)[C@@H](C)[C@H](OC)c1ccccc1 | -0.355 | 0.273 (inactive) | -0.0647 | -0.15 | -0.552 | -0.729 | -0.266 | -1.16 | 0.473 | -0.18 | -0.504 | 0.104 | -0.043 | -0.353 | 0.144 | 0.142 | 2.15 | 0.253 | -0.0965 | -1.67 (inactive)
CC(=O)OC[C@H]1O[C@@H](ON=C(C)C)[C@H](OC(C)=O)[C@@H](OC(C)=O)[C@@H]1OC(C)=O | -0.727 | -1.02 (inactive) | -0.0178 | -0.0272 | -0.755 | -0.775 | 0.694 | -0.743 | -0.736 | -1.09 | 0.759 | -1.41 | -0.242 | -0.515 | -1.27 | -0.109 | -0.191 | -1.03 | -0.88 | 0.316 (inactive)
CC1(C)O[C@H]2O[C@H]([C@H](O)CON=C3[C@H]4CCn5c(=O)n(-c6ccccc6)c(=O)n5[C@H]4[C@H](O)[C@@H]4O[C@H]34)[C@H](O)[C@H]2O1 | 0.661 | -0.171 (inactive) | -0.342 | -0.105 | -0.195 | -0.337 | -0.0336 | -0.773 | 0.19 | 0.444 | 0.455 | -0.282 | -0.282 | 0.0946 | 0.154 | 0.947 | -0.994 | 0.222 | 0.0136 | 0.0158 (inactive)
CCc1cc2c(nc1CC)CCN(CCC(C)=NO[C@@H]1O[C@H](COC(C)=O)[C@@H](OC(C)=O)[C@H](OC(C)=O)[C@H]1OC(C)=O)C2 | 0.314 | -0.0798 (inactive) | 0.105 | -0.0527 | 0.0275 | 1.34 | 0.388 | 1.32 | 0.922 | 0.571 | 0.0815 | 0.286 | 0.0487 | 0.816 | 1.03 | 0.559 | -0.766 | 1.42 | 0.167 | 1.03 (inactive)
